From ChEMBL document CHEMBL1961873, “Compounds: GSK PKIS; Assays: Nanosyn kinase panel” (2012)

What was measured:
[1] = molecular target: Leukocyte tyrosine kinase receptor (Homo sapiens) (UniProt P29376); conditions: at 1 µM;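 note: each value is the mean inhibition of LTK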
[2] = molecular target: Tyrosine-protein kinase Lyn (Homo sapiens) (UniProt P07948); conditions: at 0.1 µM
[3] = molecular target: Tyrosine-protein kinase Lyn (Homo sapiens) (UniProt P07948); conditions: at 1 µM
[4] = molecular target: Tyrosine-protein kinase Lyn (Homo sapiens) (UniProt P07948); conditions: at 0.1 µM; remark: listed apart in the source
[5] = molecular target: Tyrosine-protein kinase Lyn (Homo sapiens) (UniProt P07948); conditions: at 1 µM; remark: listed apart in the source
[6] = molecular target: T1, Tyrosine-protein kinase Mer (Homo sapiens) (UniProt Q12866); conditions: at 0.1 µM
T1 sequence (whole entry): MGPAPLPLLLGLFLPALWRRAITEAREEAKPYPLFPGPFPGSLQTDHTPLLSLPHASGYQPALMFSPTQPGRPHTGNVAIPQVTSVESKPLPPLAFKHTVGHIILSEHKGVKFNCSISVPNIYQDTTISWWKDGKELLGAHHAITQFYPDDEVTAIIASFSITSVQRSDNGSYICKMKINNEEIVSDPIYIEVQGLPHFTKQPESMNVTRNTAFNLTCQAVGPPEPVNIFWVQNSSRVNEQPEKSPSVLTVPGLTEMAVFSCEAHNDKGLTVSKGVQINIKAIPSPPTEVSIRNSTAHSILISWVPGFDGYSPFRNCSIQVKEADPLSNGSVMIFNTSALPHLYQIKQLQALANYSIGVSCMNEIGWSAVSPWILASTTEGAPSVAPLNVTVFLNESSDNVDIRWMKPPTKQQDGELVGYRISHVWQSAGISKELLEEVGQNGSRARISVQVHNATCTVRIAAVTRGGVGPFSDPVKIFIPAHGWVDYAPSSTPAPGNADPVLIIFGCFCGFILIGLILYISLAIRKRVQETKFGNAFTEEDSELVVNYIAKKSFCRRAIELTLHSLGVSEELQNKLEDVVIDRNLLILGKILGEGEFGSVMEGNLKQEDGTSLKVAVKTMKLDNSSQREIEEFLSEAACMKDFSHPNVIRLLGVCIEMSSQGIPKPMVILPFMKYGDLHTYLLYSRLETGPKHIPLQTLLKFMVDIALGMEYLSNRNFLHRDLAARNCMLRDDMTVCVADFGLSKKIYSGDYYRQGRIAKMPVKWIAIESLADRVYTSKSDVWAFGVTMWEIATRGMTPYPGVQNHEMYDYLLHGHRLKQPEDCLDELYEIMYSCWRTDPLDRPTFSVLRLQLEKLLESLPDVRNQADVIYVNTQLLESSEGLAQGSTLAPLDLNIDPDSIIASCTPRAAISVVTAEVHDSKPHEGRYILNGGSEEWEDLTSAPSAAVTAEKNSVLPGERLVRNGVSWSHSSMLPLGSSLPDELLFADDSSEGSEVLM

[7] = molecular target: T1, Tyrosine-protein kinase Mer (Homo sapiens); conditions: at 1 µM
[8] = molecular target: Hepatocyte growth factor receptor (Homo sapiens) (UniProt P08581); conditions: at 0.1 µM
[9] = molecular target: Hepatocyte growth factor receptor (Homo sapiens) (UniProt P08581); conditions: at 1 µM
[10] = molecular target: T2, Muscle, skeletal receptor tyrosine-protein kinase (Homo sapiens) (UniProt O15146); conditions: at 0.1 µM
T2 sequence (whole entry): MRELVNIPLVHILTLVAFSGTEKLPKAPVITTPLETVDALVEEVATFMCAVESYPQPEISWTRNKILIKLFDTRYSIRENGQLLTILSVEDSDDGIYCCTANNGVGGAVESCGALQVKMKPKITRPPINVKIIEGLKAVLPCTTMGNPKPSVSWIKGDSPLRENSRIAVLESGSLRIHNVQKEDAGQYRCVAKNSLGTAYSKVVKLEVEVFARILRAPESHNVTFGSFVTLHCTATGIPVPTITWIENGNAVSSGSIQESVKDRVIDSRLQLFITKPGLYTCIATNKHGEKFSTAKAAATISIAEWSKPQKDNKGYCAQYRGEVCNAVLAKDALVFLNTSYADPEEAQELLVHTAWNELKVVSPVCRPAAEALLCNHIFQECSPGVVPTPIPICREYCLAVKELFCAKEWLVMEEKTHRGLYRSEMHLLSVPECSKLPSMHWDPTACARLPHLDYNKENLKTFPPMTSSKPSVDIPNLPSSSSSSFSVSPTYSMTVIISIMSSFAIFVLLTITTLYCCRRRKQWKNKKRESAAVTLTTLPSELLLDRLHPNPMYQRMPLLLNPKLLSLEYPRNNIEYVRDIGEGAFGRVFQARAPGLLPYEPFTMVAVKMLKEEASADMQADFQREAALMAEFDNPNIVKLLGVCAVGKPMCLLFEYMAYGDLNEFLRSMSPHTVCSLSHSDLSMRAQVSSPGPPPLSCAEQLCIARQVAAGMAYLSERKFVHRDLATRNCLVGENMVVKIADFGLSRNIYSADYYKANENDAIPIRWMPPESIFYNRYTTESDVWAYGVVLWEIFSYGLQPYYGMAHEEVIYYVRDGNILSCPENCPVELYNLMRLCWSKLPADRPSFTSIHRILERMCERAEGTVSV

[11] = molecular target: T2, Muscle, skeletal receptor tyrosine-protein kinase (Homo sapiens); conditions: at 1 µM
[12] = molecular target: Platelet-derived growth factor receptor alpha (Homo sapiens) (UniProt P16234); conditions: at 0.1 µM
[13] = molecular target: Platelet-derived growth factor receptor alpha (Homo sapiens) (UniProt P16234); conditions: at 1 µM
[14] = tested on: Platelet-derived growth factor receptor alpha (Homo sapiens), P16234 [D842V]; conditions: at 0.1 µM
[15] = tested on: Platelet-derived growth factor receptor alpha (Homo sapiens), P16234 [D842V]; conditions: at 1 µM
[16] = tested on: Platelet-derived growth factor receptor alpha (Homo sapiens), P16234 [T674I]; conditions: at 0.1 µM
[17] = tested on: Platelet-derived growth factor receptor alpha (Homo sapiens), P16234 [T674I]; conditions: at 1 µM
[18] = tested on: Platelet-derived growth factor receptor alpha (Homo sapiens), P16234 [V561D]; conditions: at 0.1 µM
[19] = tested on: Platelet-derived growth factor receptor alpha (Homo sapiens), P16234 [V561D]; conditions: at 1 µM
[20] = molecular target: Platelet-derived growth factor receptor beta (Homo sapiens) (UniProt P09619); conditions: at 0.1 µM;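 note: reported value is the mean percent inhibition of the kinase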
Sequence of Platelet-derived growth factor receptor beta (Homo sapiens) (P09619 whole entry): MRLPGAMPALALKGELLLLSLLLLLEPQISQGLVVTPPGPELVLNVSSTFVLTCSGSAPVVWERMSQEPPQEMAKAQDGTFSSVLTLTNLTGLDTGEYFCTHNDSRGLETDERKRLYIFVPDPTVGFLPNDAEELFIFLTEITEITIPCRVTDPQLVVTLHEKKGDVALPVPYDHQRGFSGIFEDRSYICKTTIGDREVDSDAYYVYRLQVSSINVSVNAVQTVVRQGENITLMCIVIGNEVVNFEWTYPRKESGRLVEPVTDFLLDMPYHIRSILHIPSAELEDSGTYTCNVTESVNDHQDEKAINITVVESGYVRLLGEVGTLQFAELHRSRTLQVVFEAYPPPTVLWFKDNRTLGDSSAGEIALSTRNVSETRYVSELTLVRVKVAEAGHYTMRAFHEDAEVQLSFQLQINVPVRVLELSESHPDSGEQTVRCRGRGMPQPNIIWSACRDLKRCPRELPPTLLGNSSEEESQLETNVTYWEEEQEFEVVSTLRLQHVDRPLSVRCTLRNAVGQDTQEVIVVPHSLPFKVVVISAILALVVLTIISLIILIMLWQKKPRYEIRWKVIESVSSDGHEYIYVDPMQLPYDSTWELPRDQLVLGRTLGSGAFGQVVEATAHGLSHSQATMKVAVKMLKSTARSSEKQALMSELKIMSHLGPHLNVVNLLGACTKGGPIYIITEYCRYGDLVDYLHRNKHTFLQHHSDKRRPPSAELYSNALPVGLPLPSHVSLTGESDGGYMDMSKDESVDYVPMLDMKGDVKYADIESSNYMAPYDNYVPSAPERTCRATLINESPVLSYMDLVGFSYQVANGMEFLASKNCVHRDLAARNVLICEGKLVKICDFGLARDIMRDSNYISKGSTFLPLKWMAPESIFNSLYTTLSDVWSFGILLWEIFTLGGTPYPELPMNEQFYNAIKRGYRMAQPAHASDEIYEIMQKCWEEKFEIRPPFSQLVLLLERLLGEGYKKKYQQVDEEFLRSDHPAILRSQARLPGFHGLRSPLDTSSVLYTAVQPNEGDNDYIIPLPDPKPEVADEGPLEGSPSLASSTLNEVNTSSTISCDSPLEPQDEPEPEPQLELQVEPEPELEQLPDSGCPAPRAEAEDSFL

Sequence of Hepatocyte growth factor receptor (Homo sapiens) (P08581 whole entry): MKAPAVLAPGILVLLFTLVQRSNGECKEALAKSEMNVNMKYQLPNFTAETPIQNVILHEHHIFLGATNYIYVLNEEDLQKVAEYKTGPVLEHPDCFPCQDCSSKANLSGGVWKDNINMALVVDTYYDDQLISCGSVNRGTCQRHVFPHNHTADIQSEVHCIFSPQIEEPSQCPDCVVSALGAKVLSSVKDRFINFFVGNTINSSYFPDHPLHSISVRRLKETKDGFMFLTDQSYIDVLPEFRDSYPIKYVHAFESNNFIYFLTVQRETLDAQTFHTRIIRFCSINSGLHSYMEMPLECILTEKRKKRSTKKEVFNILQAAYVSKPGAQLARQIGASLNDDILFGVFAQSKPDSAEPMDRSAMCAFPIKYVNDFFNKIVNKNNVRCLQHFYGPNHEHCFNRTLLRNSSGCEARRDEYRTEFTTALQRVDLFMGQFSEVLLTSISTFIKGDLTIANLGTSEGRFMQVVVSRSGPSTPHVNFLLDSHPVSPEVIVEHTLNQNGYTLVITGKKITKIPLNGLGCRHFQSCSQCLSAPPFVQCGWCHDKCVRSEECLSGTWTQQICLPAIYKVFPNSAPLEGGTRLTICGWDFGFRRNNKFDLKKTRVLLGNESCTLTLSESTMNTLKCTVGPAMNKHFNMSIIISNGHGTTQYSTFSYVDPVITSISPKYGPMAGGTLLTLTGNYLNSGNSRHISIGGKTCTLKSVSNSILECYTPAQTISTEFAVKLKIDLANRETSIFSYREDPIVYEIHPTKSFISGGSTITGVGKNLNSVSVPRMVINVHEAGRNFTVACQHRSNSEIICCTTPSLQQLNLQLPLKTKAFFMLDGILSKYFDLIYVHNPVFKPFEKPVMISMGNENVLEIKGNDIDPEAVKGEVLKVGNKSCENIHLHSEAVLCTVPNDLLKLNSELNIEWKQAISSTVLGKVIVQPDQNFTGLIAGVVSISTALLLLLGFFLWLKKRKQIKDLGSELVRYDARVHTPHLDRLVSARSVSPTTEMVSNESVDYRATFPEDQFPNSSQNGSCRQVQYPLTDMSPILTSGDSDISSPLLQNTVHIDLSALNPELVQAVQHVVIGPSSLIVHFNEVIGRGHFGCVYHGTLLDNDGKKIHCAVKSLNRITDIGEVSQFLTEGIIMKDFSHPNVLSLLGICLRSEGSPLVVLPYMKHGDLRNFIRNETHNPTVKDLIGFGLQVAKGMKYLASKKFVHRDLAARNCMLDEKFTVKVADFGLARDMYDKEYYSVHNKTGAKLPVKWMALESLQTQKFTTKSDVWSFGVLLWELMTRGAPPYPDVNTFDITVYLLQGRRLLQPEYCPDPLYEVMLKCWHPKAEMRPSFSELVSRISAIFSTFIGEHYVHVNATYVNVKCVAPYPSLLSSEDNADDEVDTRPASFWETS
Sequence of Leukocyte tyrosine kinase receptor (Homo sapiens) (P29376 whole entry): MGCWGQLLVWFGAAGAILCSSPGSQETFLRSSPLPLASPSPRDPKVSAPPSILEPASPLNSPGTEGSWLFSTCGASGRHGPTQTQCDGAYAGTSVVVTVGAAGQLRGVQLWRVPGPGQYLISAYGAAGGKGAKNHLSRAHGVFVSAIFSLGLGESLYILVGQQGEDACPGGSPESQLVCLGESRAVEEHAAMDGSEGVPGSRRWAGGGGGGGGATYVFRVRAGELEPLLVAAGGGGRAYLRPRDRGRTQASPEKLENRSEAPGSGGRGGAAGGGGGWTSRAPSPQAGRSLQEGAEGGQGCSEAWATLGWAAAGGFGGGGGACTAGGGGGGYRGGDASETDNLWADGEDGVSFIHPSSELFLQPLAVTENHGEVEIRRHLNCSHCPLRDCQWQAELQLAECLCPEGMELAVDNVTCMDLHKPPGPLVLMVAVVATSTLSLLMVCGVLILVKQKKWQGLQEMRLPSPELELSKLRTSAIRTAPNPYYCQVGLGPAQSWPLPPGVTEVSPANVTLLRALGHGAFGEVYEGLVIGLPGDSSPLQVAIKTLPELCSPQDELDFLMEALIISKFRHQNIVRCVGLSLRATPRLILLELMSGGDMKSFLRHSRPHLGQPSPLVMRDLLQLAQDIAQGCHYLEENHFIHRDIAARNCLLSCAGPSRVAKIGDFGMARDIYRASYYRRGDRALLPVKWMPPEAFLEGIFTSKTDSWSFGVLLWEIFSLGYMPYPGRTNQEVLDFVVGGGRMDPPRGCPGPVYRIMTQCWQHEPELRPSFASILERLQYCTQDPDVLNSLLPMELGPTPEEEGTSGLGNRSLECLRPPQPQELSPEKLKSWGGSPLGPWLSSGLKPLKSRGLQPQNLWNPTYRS
Sequence of Platelet-derived growth factor receptor alpha (Homo sapiens), P16234 [D842V] (P16234 whole entry D842V): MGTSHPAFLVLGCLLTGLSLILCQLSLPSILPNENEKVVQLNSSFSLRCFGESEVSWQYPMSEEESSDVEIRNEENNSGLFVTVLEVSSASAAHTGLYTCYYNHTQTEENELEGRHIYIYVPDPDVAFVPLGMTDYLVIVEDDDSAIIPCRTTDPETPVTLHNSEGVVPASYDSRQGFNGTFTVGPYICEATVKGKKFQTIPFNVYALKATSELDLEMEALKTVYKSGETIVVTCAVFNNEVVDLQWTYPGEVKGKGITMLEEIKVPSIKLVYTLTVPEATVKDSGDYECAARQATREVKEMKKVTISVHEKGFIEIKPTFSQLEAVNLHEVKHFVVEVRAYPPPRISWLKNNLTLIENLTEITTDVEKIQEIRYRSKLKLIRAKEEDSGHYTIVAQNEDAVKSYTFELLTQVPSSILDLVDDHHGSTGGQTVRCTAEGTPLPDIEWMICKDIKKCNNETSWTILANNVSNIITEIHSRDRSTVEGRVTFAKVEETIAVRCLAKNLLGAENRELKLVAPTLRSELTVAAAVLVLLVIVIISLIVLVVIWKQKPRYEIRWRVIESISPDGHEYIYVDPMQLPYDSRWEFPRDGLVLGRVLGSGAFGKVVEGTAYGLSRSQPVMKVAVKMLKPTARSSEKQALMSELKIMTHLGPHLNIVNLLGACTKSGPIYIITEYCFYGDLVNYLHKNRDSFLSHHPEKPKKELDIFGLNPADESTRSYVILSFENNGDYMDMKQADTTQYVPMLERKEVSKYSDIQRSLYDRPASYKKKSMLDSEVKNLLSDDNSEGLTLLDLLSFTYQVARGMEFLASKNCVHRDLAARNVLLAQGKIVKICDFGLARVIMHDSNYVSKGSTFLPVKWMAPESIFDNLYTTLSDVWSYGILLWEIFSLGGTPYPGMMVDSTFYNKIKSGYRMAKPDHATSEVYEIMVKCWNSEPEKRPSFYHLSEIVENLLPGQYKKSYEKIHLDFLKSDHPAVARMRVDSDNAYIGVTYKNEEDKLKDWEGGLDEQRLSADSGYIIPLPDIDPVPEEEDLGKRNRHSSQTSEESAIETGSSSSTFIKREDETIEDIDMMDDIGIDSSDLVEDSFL
Sequence of Tyrosine-protein kinase Lyn (Homo sapiens) (P07948 2-512 limits assumed): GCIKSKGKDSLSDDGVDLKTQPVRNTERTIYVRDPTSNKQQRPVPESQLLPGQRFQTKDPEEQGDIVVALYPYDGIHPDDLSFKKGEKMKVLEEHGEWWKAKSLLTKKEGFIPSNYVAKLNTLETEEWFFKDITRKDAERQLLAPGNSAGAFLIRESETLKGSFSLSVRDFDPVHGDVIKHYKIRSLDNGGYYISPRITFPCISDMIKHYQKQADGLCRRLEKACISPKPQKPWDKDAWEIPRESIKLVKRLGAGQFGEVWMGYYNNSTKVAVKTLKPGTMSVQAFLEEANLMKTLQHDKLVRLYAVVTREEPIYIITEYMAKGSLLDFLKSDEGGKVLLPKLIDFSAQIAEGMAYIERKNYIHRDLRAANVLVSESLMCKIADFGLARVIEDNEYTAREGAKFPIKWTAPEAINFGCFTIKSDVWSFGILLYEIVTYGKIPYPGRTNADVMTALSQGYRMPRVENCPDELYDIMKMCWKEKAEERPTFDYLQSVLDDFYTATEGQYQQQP

Row | SMILES | inhibition [1] | inhibition [2] | inhibition [3] | inhibition [4] | inhibition [5] | inhibition [6] | inhibition [7] | inhibition [8] | inhibition [9] | inhibition [10] | inhibition [11] | inhibition [12] | inhibition [13] | inhibition [14] | inhibition [15] | inhibition [16] | inhibition [17] | inhibition [18] | inhibition [19] | inhibition [20]
1 | CCn1c(-c2nonc2N)nc2cnc(Oc3cccc(NC(=O)c4ccc(N(C)C)cc4)c3)cc21 | 0.1% | 1.48% | 1.6% | 0.82% | 1.31% | 0.23% | 0.04% | -1.57% | -4.37% | 2.84% | 2.13% | 4.44% | 6.4% | 1.28% | 1.65% | 2.82% | 4.91% | 1.85% | 6.18% | 3.88%
2 | c1ccc(-c2nc3n(c2-c2ccc4c(c2)OCO4)CCC3)nc1 | 0.36% | 1.78% | 2.26% | 0.94% | 0.92% | 1.83% | 0.66% | 2.27% | -1.42% | 0.55% | 2.2% | 3.23% | 7.15% | 3.87% | 2.04% | 2.77% | 2.15% | 2.48% | 2.33% | 3.66%
3 | COc1cc(Nc2nccc(Nc3ccc4c(C)n[nH]c4c3)n2)cc(OC)c1OC | 33.3% | 49.6% | 87.4% | 44.5% | 85.6% | 3.5% | 14.4% | 1.57% | 12.3% | 21.3% | 72.5% | 76% | 91.6% | 50% | 90.2% | 11.4% | 59% | 71.4% | 96.5% | 74.4%
4 | CCNC(=O)O[C@H]1CN[C@H](C#Cc2cc3ncnc(Nc4ccc(OCc5cccc(F)c5)c(Cl)c4)c3s2)C1 | 2.99% | 5.67% | 3.68% | 2.23% | 1.7% | 0.26% | 7.09% | 3.78% | 1.15% | 2.4% | 3.77% | 5.36% | 8.44% | 1.55% | 1.32% | 4.01% | 3.06% | 1.45% | 1.92% | 2.77%
5 | CCCN(CCS(C)(=O)=O)Cc1ccc(-c2ccc3ncnc(Nc4ccc(OCc5cccc(F)c5)c(Cl)c4)c3c2)o1 | 5.18% | 4.64% | 7.93% | 2.71% | 6.38% | 4.13% | 7.18% | 2.91% | 5.26% | 3.54% | 2.34% | 7.21% | 16.2% | 3.62% | 5.72% | 4.68% | 4.67% | 2.84% | 7.4% | 3.14%
6 | CCn1c(-c2nonc2N)nc2ccccc21 | 1.66% | 3.33% | 2.16% | 2.02% | 0.98% | -0.11% | 1.81% | 5.36% | 2.36% | 3.36% | 4.12% | 6.47% | 8.29% | 2.53% | 2.64% | 2.43% | 3.19% | 1.19% | 1.67% | 2.55%
7 | CCN(CC)S(=O)(=O)c1ccc(OC)c(Nc2ncc(-c3ccccc3)o2)c1 | -0.4% | 4.63% | 34.8% | 4.28% | 28.9% | 0.62% | 2.09% | 3.7% | 4.3% | -2.42% | 6.08% | 12.7% | 50.7% | 5.3% | 23.2% | 8.47% | 8.95% | 10.1% | 39.2% | 19.2%
8 | Fc1ccc(-c2nn3ccccc3c2-c2ccncc2)cc1 | 0.03% | 0.64% | 6.12% | 0.28% | 4.71% | 1.48% | 2.6% | -1.86% | 3.37% | 3.06% | 3.5% | 1.93% | 5.44% | 1.99% | 5.38% | 3.28% | 1.29% | 1.28% | 5.89% | 0.58%
9 | O=C(Nc1n[nH]c2cc(-c3ccc(F)cc3)ccc12)C1CC1 | 2.75% | 6.61% | 5.51% | 3.7% | 3.43% | 2.14% | 2.68% | 1.03% | 0.71% | 2.93% | 4.55% | 4.52% | 14.6% | 4.21% | 12.9% | 3.24% | 8.33% | 4.41% | 13.2% | 2.29%
10 | COc1cc(/C=N/Nc2ncnc3[nH]ncc23)ccc1O | 12.2% | 16.8% | 63.9% | 12.6% | 59.6% | 1.2% | 9.92% | 1.87% | 14.9% | 5.09% | 22.6% | 27.3% | 72.4% | 28.4% | 80.8% | 3.77% | 16.5% | 25% | 76.3% | 21.9%
11 | COC(=O)Nc1nc2ccc(Oc3ccc(NC(=O)Nc4cccc(Cl)c4)cc3)cc2[nH]1 | 1.17% | 5.13% | 13.5% | 4.25% | 11.1% | 2.64% | 2.51% | 9.7% | 12.3% | 10.2% | 33.2% | 62.2% | 76.9% | 2.44% | 8.07% | 76.6% | 85.5% | 74.6% | 92.6% | 12.2%
12 | Fc1ccc(-c2nn3ncccc3c2-c2ccnc(Nc3ccc4c(c3)OCCO4)n2)cc1 | 5.5% | 32.5% | 78.8% | 26% | 72.7% | 5.86% | 31.5% | 4.89% | 10.7% | 3.02% | 3.55% | 15.1% | 54.8% | 12.1% | 56.1% | 5.87% | 17.9% | 21.9% | 72% | 29.3%
13 | Nc1nc(-c2ccc(F)cc2)c(-c2ccc3ncccc3n2)s1 | 7.86% | 9.43% | 39.4% | 7.37% | 33% | 2.57% | 5.56% | 4.07% | 10.1% | 3.45% | 7.29% | 16.9% | 51.7% | 14.4% | 61.6% | 9.38% | 11.5% | 13.2% | 49.5% | 10.9%
14 | COC(=O)Nc1nc2ccc(S(=O)(=O)c3ccc(NC(=O)Nc4cc(C(F)(F)F)ccc4F)cc3)cc2[nH]1 | 0.53% | 3.86% | 3.43% | 1.56% | 3.05% | 0.88% | 4.05% | -2.38% | 0.66% | 2.5% | 4.85% | 2.65% | 4.3% | 3.19% | 0.61% | 3.85% | 2.62% | 2.98% | 3.2% | 5.73%
